Source: PubChem BioAssay
Hits are enriched below; roughly 0.93% of the tested compounds scored in any of these assays.
697 NFkB inh = lowers PMA/ionomycin-induced NF-kB signal in 697 B cells; 697 B-cell NF-kB luciferase reporter, 16 h; inhibition, % at 4 µM; 330,000 compounds, 0.33% hits; in the data active = inhibition above about 35%
Jurkat NFkB inh = lowers PMA/ionomycin-induced NF-kB signal in Jurkat cells; PMA/ionomycin-induced NF-kB luciferase reporter, luminescence; inhibition, % at 4 µM; 330,000 compounds, 0.53% hits; AID 435003; in the data active = inhibition above about 50%
HIF act = HIF pathway transcriptional activation | 300,000 compounds, 0.32% hits | AID 1910 | activation, % at 7.5 µM (by protocol) | U2OS HRE-luciferase reporter, luminescence; normalized: DMSO 0%, desferrioxamine 100%;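 active = mean activation of at least 10% of the iron chelator positive control signal, with at least half of replicates also reaching 10%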
F508del corr = CFTR F508del correction in bronchial cells; CFBE cells, YFP halide quenching; stimulated with forskolin plus potentiator P3; % fluorescence drop versus neutral controls; activity (quench increase), % at 7.58 µM; 350,000 compounds, 0.36% hits; AID 720511;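 active = mean added fluorescence quench of at least 8% versus neutral control, with both replicates also reaching 8%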;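 also: cells transiently co-express mutant CFTR-F508del with the halide-sensitive YFP; corrector assay measuring rescue of mutant channel to the surface after 24 h compound exposure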
Starred values were filed as active, the others as inactive; x = no result shown; ! = not active in a repeat.

SMILES	697 NFkB inh	Jurkat NFkB inh	HIF act	F508del corr
COc1ccc(OC)c2nc3c(C(=O)NCCN(C)C)cccc3nc12	x	x	x	7
COc1ccc(/C=N/NC(=O)c2c(C)nc3ccc(Br)cn23)cc1OC	-5	22	0	10*
COc1cccc(NC(=O)N2CC3(C2)[C@H](c2ccccc2)[C@H](CO)N3C(=O)C2CC2)c1	x	x	x	0
Cc1cc(NCc2ccccn2)nc2ccccc12	-3	-9	x	-1
O=C(NCC[C@@H]1CC[C@H](NC(=O)c2ccc3c(c2)OCO3)[C@H](CO)O1)Nc1cc(F)ccc1F	x	x	x	-2
NS(=O)(=O)c1ccc2nc(NC(=O)c3ccc4c(c3)OCCO4)sc2c1	-2	1	0	8.9*
O=C(N/N=C/c1cc(Cl)ccc1O)c1cccnc1	-25	22	3	4
C#CCOCCOCCOCCNc1nc(N2CCN(C(=O)[C@H]([C@@H](C)CC)n3cc(CCCCN)nn3)CC2)nc(N2CCN(C(=O)[C@H](CCCCN)n3cc(CCCC)nn3)CC2)n1	8	-3	x	0
CCN(CC)C(=O)c1oc2ccc(S(=O)(=O)N3CC(C)CC(C)C3)cc2c1C (stereo not drawn)	-9	32	1	9.2*
COc1ccc(/C=N/NC(=O)c2nc(-c3ccccc3)n(-c3ccccc3)n2)c(O)c1	-19	21	19*	x
O=C(C[C@H]1C[C@@H]2c3cc(NC(=O)c4cccnc4)ccc3O[C@@H]2[C@H](CO)O1)NCc1cccnc1	x	x	x	-3
O=C(N[C@H]1CC[C@@H](CCNS(=O)(=O)c2ccccc2)O[C@H]1CO)c1cccc(F)c1	x	x	x	-2
O=C(NC(=S)Nc1ccccn1)c1cc(-c2ccccc2)nc2ccccc12	-4	0	184*	x
CCOC(=O)N1CCN(C(=O)Nc2ccc3nccnc3c2)CC1	4	8	0	x
O=C(NCC1CCCO1)c1sc2cc(Cl)ccc2c1Cl (stereo not drawn)	-57	-29	9.9*	x
Cc1cc(Br)cc(/C=N/NC(=O)c2ccc3c(c2)OCO3)c1O	-39	20	13*	9.3*
Oc1cc2c(cc1O)C(c1ccccc1)CNCC2 (stereo not drawn)	18	18	0	9.5*
C[C@H](CO)N1C[C@H](C)[C@@H](CN(C)C(=O)Nc2ccc(C(F)(F)F)cc2)OCCCC[C@H](C)Oc2ccc(NC(=O)Nc3ccc(F)cc3)cc2C1=O	x	x	x	9.3*
N=C1C(c2nc3ccccc3s2)=C(O)CN1C1CCC(O)CC1 (stereo not drawn)	2	-13	0	0
Cc1cccc2sc(NNC(=O)c3ccc(S(=O)(=O)N4CCc5ccccc5C4)cc3)nc12	-5	3	14*	-2
CN(C)CCNC(=O)c1cccc2nc3cccc(F)c3nc12	x	x	x	9.2*
Cc1ccc2oc(-c3cccc(N)c3)nc2c1	-139	-96	1	-4
O=C(Cn1c(SCC(=O)N2CCCc3ccccc32)nc2ccccc21)N1CCCC1	2	-3	70*	-1
Cc1cc(SCC(=O)N/N=C/c2ccccc2C(=O)O)c(C)cc1Br	-13	-1	21*	1
O=C(NCCC1CCCCN1S(=O)(=O)c1ccccc1)C(=O)Nc1ccc(F)cc1 (stereo not drawn)	-12	9	0	2
SMILES	697 NFkB inh	Jurkat NFkB inh	HIF act	F508del corr
CCCNC(=O)N1CC2(C1)CN(C(=O)c1ccncc1)[C@H](CO)c1[nH]c3cc(OC)ccc3c12	x	x	x	-1
O=C(COC(=O)COc1ccccc1F)NCCc1ccc(F)cc1	15	1	x	9.1*
CC(C)CC1Nc2ncnc(N3CCN(c4ccccn4)CC3)c2N(Cc2ccc(Br)cc2)C1=O (stereo not drawn)	4	0	0	8.3*
CCC(=O)N[C@@H]1CC[C@@H](CCn2cc(CN(C)C)nn2)O[C@H]1CO	x	x	x	-3
COc1cc(OC)c2c(-c3cccc(-c4ccc(C#N)cc4)c3)cc(=O)oc2c1	-38	x	x	1
CN1C(=CC=C2C=C(I)C(=O)C(I)=C2)C(C)(C)c2ccccc21	x	x	x	9.6*
